Source: PubChem BioAssay AID720493 (The Scripps Research Institute Molecular Screening Center, 2013)
This is one part of the list. Calls of active or inactive are those of the source.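 How the source made its calls: active means compounds that raise the fluorescence signal in this interference counterscreen, with EC50 at or below 10 µM; inactive means the rest.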

Assay: optical artefact potency, substrate without enzyme – biochemical, fluorescence intensity, triplicate, artefact control for kallikrein-7 zymogen activator project, dose response (AID 720493);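 further: intact quenched peptide substrate alone read at 355 nm excitation and 520 nm emission; signal is fluorescence gain from T0 to T4 after four hours at room temperature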
Settings: EDANS-DABCYL peptide fluorescence interference, no enzyme

EC50, inactive:
O=C(OC1CCOC1=O)c1ccc(-c2nc3ccccc3s2)s1 (stereo not drawn) > 69.5 µM
COc1c(N2CCN(C(=S)Nc3ccccc3F)C(C)C2)c(F)cc2c(=O)c(C(=O)O)cn(C3CC3)c12 (stereo not drawn) > 69.5 µM
O=c1c(-c2ccccc2)coc2c(CN3CCOCC3)c(O)ccc12 > 69.5 µM
CN(C(=O)c1cc2c(=O)n3ccccc3nc2s1)C1CCCCC1 > 69.5 µM
COC(=O)C1=NN(c2ccccc2)C2C(=O)N(c3ccccc3OC)C(=O)C12 (stereo not drawn) > 69.5 µM
O=C(Oc1c(-c2ccco2)oc2ccccc2c1=O)c1cccnc1 21.2 µM
COc1cccc2sc3cc(NCC[C@@H]4CCCN4C)ccc3c(=O)c12 > 69.5 µM
Cc1cccc(C)c1NC(=O)C(c1ccccc1)N1CC(=O)Nc2ccccc21 (stereo not drawn) > 69.5 µM
